Laboratory results: PubChem BioAssay (EPA / NIEHS)
Active and inactive are the calls of the source. How the source made its calls: active means hit-call score of the fitted dose curve at least 0.9, where 1 is the maximum; inactive means score below 0.9.

Assay: ATG_TGFb_CIS: Attagene CIS-FACTORIAL HepG2 Assay for human Transforming Growth Factor (TGF) (AID 2282967)
Conditions: HepG2 Attagene CIS TGFb reporter, mRNA transcription; actives raise or lower the signal
Summary of the method: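 After a 24-hour incubation with compound, transfected HepG2 cells were lysed for RNA; reporter cDNA was amplified, fluorescently end-labeled and separated by CE. DMSO served as baseline for bidirectional fits.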

| Structure (SMILES) | outcome | AC50 |
| --- | --- | --- |
| O=C=Nc1cccc2c(N=C=O)cccc12 | inactive | – |
| CCn1c2ccccc2c2ccccc21 | – | 0.0275 µM (active) |
| CO[Si](CCCOCC1CO1)(OC)OC (configuration not stated) | inactive | – |
| O=C(O)CCC(F)(F)C(F)(F)C(F)(F)F | inactive | – |
| O=S(=O)(O)c1ccc(Cl)cc1 | inactive | – |
| NS(=O)(=O)C(F)(F)C(F)(F)C(F)(F)C(F)(F)C(F)(F)C(F)(F)F | – | 54.4 µM (active) |
| CCc1cc(Cc2cc(CC)c(N)c(CC)c2)cc(CC)c1N | inactive | – |
| C=C(C)CCCC | inactive | – |
| CCN(CC)c1ccc(C=O)cc1 | inactive | – |
| Cc1ccc(O)cn1 | inactive | – |
| CC1=CCC2C(=O)OC(=O)C2C1 (configuration not stated) | inactive | – |
| C[C@]12CC[C@H]3C(=CCc4cc(O)ccc43)[C@@H]1CCC2=O | inactive | – |
| CC(C)Nc1ccc(NC(C)C)c2c1C(=O)c1ccccc1C2=O | inactive | – |
| Cc1cc(C)c(O)c(C(C)(C)C)c1 | inactive | – |
| Cc1cc(=O)[nH]c(C(C)C)n1 | inactive | – |
| N#CCCOCCC#N | inactive | – |
| O=C=NCc1cccc(CN=C=O)c1 | inactive | – |
| CCCCCCCCn1sc(Cl)c(Cl)c1=O | inactive | – |
| CC(C)(C)c1cc(CCC(=O)OCC(COC(=O)CCc2cc(C(C)(C)C)c(O)c(C(C)(C)C)c2)(COC(=O)CCc2cc(C(C)(C)C)c(O)c(C(C)(C)C)c2)COC(=O)CCc2cc(C(C)(C)C)c(O)c(C(C)(C)C)c2)cc(C(C)(C)C)c1O | inactive | – |

| Structure (SMILES) | outcome | AC50 |
| --- | --- | --- |
| Cc1cc(O)c(C(C)(C)C)cc1C(C)(C)C | – | 2.2 µM (active) |
| Cc1ccc(O)c(-n2nc3ccccc3n2)c1 | inactive | – |
| CCc1ccc(C)nc1 | inactive | – |
| CC1CCCCC1 | inactive | – |
| CN(N=O)C(=O)N[C@@H]1[C@@H](O)[C@H](O)[C@@H](CO)O[C@@H]1O | inactive | – |
| C=CC(=O)OCC(F)(F)C(F)(F)C(F)(F)C(F)(F)C(F)(F)C(F)(F)C(F)(F)C(F)F | inactive | – |
| Cc1ccc([N+](=O)[O-])c(C)c1 | inactive | – |
| CCCCC(CC)COC(=O)c1ccc(N(C)C)cc1 (configuration not stated) | inactive | – |
| CC1=CCC(=O)O1 | inactive | – |
| CCCCOC(=O)C(C)O (configuration not stated) | inactive | – |
| CCC/C=C/CO | inactive | – |
| CC(O)C#CC(C)O (configuration not stated) | inactive | – |
| CN1CN(C)CN(C)C1 | inactive | – |
| O=C(c1ccccc1)c1ccc(Cl)cc1 | – | 100 µM (active) |
| N#Cc1ccccc1O | inactive | – |
| CC(C)(C)C(=O)C1C(=O)c2ccccc2C1=O | inactive | – |
| O=S(=O)(OCC(F)(F)F)C(F)(F)C(F)(F)C(F)(F)C(F)(F)F | inactive | – |
| OCCCCl | inactive | – |
